According to PubChem BioAssay AID1159580 (chemical genetic matrix, 2015):
Where “and” joins values, the source holds several entries; their conditions need not be identical. Identical values can stand only once. Out of some 5,500 compounds screened, about 2,000 (36%) were called active. Inconclusive results (about 18%) are left out. Rule as the data show it: active = normalized growth mostly below about 0.91 (no sharp cut-off); inconclusive = no clear call, values can overlap the other calls; inactive = mostly above about 0.92. Some of the results follow.

Assay: chemical genetic growth profiling, strain panel (AID 1159580);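 also: tested at 20 µM; growth read once vehicle control cultures reached saturation at 30 °C; 1 = growth at the plate median or of vehicle wells; lower values mean less growth of the strain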
Settings: S. cerevisiae deletion strains, growth OD

Measured: normalized growth

Clc1ccc(COC(Cn2ccnc2)c2ccc(Cl)cc2Cl)cc1 (stereo not given)
active: locus YAL013W, strain DEP1, stronger effect = lower value 0.0557 | locus YAL021C, strain ccr4, stronger effect = lower value 0.0668 | locus YAL026C, strain drs2, stronger effect = lower value 0.0618 | locus YAL030W, strain snc1, stronger effect = lower value 0.0554 | locus YBL061C, strain skt5, stronger effect = lower value 0.0644 | locus YBR009C, strain hhf1, stronger effect = lower value 0.0597 | locus YBR021W, strain FUR4, stronger effect = lower value 0.086 | locus YBR023C, strain chs3, stronger effect = lower value 0.0622 | locus YBR171W, strain sec66, stronger effect = lower value 0.0758 | locus YBR229C, strain ROT2, stronger effect = lower value 0.0463 | locus YBR231C, strain swc5, stronger effect = lower value 0.0645 | locus YBR279W, strain paf1, stronger effect = lower value 0.0619 | locus YCL011C, strain gbp2, stronger effect = lower value 0.0566 | locus YCL016C, strain dcc1, stronger effect = lower value 0.0644 | locus YCL029C, strain bik1, stronger effect = lower value 0.06 | locus YCL061C, strain MRC1, stronger effect = lower value 0.0624 | locus YCL069W, strain vba3, stronger effect = lower value 0.0606 | locus YCR088W, strain abp1, stronger effect = lower value 0.0621 | locus YDL005C, strain med2, stronger effect = lower value 0.0718 | locus YDL035C, strain GPR1, stronger effect = lower value 0.0503 | locus YDL040C, strain nat1, stronger effect = lower value 0.0573 | locus YDL074C, strain BRE1, stronger effect = lower value 0.0774 | locus YDL101C, strain DUN1, stronger effect = lower value 0.055 | locus YDL134C, strain PPH21, stronger effect = lower value 0.0501 | locus YDL185W, strain tfp1, stronger effect = lower value 0.0607 | locus YDL192W, strain arf1, stronger effect = lower value 0.0606 | locus YDR001C, strain nth1, stronger effect = lower value 0.0586 | locus YDR069C, strain doa4, stronger effect = lower value 0.0605 | locus YDR101C, strain arx1, stronger effect = lower value 0.0571 | locus YDR137W, strain rgp1, stronger effect = lower value 0.093 | locus YDR150W, strain NUM1, stronger effect = lower value 0.055 | locus YDR159W, strain sac3, stronger effect = lower value 0.0898 | locus YDR162C, strain NBP2, stronger effect = lower value 0.0476 | locus YDR195W, strain ref2 0.131 | locus YDR297W, strain sur2, stronger effect = lower value 0.0541 | locus YDR318W, strain mcm21, stronger effect = lower value 0.061 | locus YDR334W, strain swr1, stronger effect = lower value 0.0622 | locus YDR335W, strain msn5, stronger effect = lower value 0.0604 | locus YDR388W, stronger effect = lower value 0.0583 | locus YDR392W, strain spt3, stronger effect = lower value 0.0764 | locus YDR502C, strain sam2, stronger effect = lower value 0.0603 | locus YEL003W, strain gim4, stronger effect = lower value 0.0531 | locus YEL037C, strain rad23, stronger effect = lower value 0.0573 | locus YEL061C, strain CIN8 (second series), stronger effect = lower value 0.0612 | locus YEL061C, strain CIN8, stronger effect = lower value 0.0491 | locus YER015W, strain faa2, stronger effect = lower value 0.0598 | locus YER016W, strain bim1, stronger effect = lower value 0.0634 | locus YER110C, stronger effect = lower value 0.0724 | locus YER111C, strain swi4, stronger effect = lower value 0.0738 | locus YER155C, strain BEM2 (second series), stronger effect = lower value 0.0963 | locus YER155C, strain BEM2, stronger effect = lower value 0.0618 | locus YER167W, strain BCK2, stronger effect = lower value 0.0498 | locus YFR010W, strain ubp6, stronger effect = lower value 0.0675 | locus YGL078C, strain dbp3, stronger effect = lower value 0.0728 | locus YGL086W, strain mad1, stronger effect = lower value 0.0553 | locus YGL167C, strain pmr1, stronger effect = lower value 0.0771 | locus YGL173C, strain kem1, stronger effect = lower value 0.0703 | locus YGL227W, strain vid30, stronger effect = lower value 0.0629 | locus YGL240W, strain doc1, stronger effect = lower value 0.089 | locus YGL248W, strain PDE1, stronger effect = lower value 0.046 | locus YGL253W, strain hxk2, stronger effect = lower value 0.0531 | locus YGR135W, strain pre9, stronger effect = lower value 0.0589 | locus YGR229C, strain SMI1, stronger effect = lower value 0.0609 | locus YGR252W, strain gcn5, stronger effect = lower value 0.114 | locus YHR013C, strain ard1, stronger effect = lower value 0.0983 | locus YHR027C, strain rpn1, stronger effect = lower value 0.0623 | locus YHR030C, strain SLT2, stronger effect = lower value 0.0501 and 0.104 | locus YHR079C, strain IRE1 (second series), stronger effect = lower value 0.058 | locus YHR079C, strain IRE1, stronger effect = lower value 0.114 | locus YHR094C, strain hxt1, stronger effect = lower value 0.0575 | locus YHR129C, strain ARP1, stronger effect = lower value 0.0576 | locus YHR142W, strain chs7, stronger effect = lower value 0.0716 | locus YHR200W, strain rpn10, stronger effect = lower value 0.0591 | locus YIL066C, strain RNR3, stronger effect = lower value 0.143 | locus YIL073C, strain SPO22, stronger effect = lower value 0.1 | locus YIL125W, strain kgd1, stronger effect = lower value 0.0707 | locus YIR030C, strain dcg1, stronger effect = lower value 0.0577 | locus YJL092W, strain hpr5, stronger effect = lower value 0.0592 | locus YJL095W, strain BCK1 (second series), stronger effect = lower value 0.0566 | locus YJL095W, strain BCK1, stronger effect = lower value 0.0581 and 0.1 | locus YJL115W, strain asf1, stronger effect = lower value 0.0714 | locus YJL129C, strain trk1, stronger effect = lower value 0.0943 | locus YJL134W, strain LCB3, stronger effect = lower value 0.048 | locus YJL154C, strain vps35, stronger effect = lower value 0.0599 | locus YJL164C, strain tpk1, stronger effect = lower value 0.0592 | locus YJL166W, strain qcr8, stronger effect = lower value 0.0601 | locus YJL168C, strain set2, stronger effect = lower value 0.0595 | locus YJL187C, strain SWE1 (second series), stronger effect = lower value 0.0469 | locus YJL187C, strain SWE1, stronger effect = lower value 0.058 | locus YJR043C, strain POL32, stronger effect = lower value 0.0638
